Laboratory results from PubChem BioAssay (Tox21).
Results filed as inconclusive are left out. The source made the active and inactive calls. Unless noted, the call rests on the fitted dose curve; in most records, active means well fitted curve in the direction sought with a large enough effect in the repeat runs; inconclusive means weak or mixed curves; inactive means no such curve, though single readings can be large; an effect the other way counts as inactive or inconclusive.

Experiments:
[1] = molecular target: Thyrotropin receptor (Homo sapiens) (UniProt P16473); assay: qHTS assay to identify small molecule antagonists of the thyroid stimulating hormone receptor (TSHR) signaling pathway (AID 1259385; calls by dose curve; further: nearly all actives have a fitted effect of over 20% in size)
In short: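 TSHR-HEK293 cells were plated and held 18 h at 37C/5% CO2, then given compound plus Ro20-1724 and stimulated with TSH at 1.5 ng/mL final. After 30 min at room temperature, cAMP was detected with cAMP-d2/anti-cAMP-cryptate (1 h) by fluorescence.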

[2] = qHTS assay to identify small molecule agonists of the estrogen receptor alpha (ER-alpha) signaling pathway in the presence of an antagonist - cell viability counter screen (AID 1259386);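 further: series mostly up to about 92 µM; cells exposed to compounds for 22 h at 37 °C before the viability read; nearly all actives have a fitted effect of over 30% in size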
In short: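 VM7Luc4E2, stripped-serum pre-culture 5 d; 24hr plating; +ICI-182,780 10.0nM final; cpds 15 conc, 22hr, 37C/5% CO2; CellTiter-Fluor added at 21hr, fluorescence 1hr later.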

[3] = molecular target: Progesterone receptor (Homo sapiens) (UniProt P06401); assay: qHTS assay to identify small molecule agonists of the progesterone receptor (PR) signaling pathway (AID 1346784; calls by dose curve; further: nearly all actives have a fitted effect of over 30% in size)
In short: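 Beta-lactamase reporter read-out: after 16 hr compound treatment at 37C and a further 2 hr at room temperature with LiveBLAzer B/G FRET substrate, fluorescence was measured in PR-UAS-bla HEK 293T cells grown in 2% charcoal-stripped serum.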

[4] = molecular target: Progesterone receptor (Homo sapiens) (UniProt P06401); assay: qHTS assay to identify small molecule antagonists of the progesterone receptor (PR) signaling pathway (AID 1346795; active means well fitted inhibition curve with a large enough effect in the signal ratio in the repeat runs, not every such curve was filed as active; the % refers to the signal ratio)
In short: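 Read-out is fluorescence from the LiveBLAzer B/G FRET substrate, cleaved by a UAS-controlled beta-lactamase in PR-UAS-bla HEK293T cells after 16 hr exposure to compound plus 1 nM promegestone (final), followed by 2 hr at room temperature.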

[5] = qHTS assay to identify small molecule antagonists of the progesterone receptor (PR) signaling pathway - cell viability counter screen (AID 1346798);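 further: HEK293T PR-UAS-bla cells stimulated with the agonist R5020; series mostly up to about 92 µM; nearly all actives have a fitted effect of over 50% in size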
In short: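 HEK293T PR-UAS-bla, 2% charcoal-stripped FBS; 4 hr pre-plate; cpd + R5020, 16 h 37C; LiveBLAzer read first; then CellTiter-Glo 30 min RT, luminescence.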

[6] = qHTS assay to identify small molecule agonists of the progesterone receptor (PR) signaling pathway - cell viability counter screen (AID 1346799; calls by dose curve; further: nearly all actives have a fitted effect of over 45% in size)
In short: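 Luminescence from CellTiter-Glo, added after the beta-lactamase FRET read in the same wells, gave cytotoxicity in PR-UAS-bla HEK293T cells treated with compounds for 16 hr at 37C.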

[7] = qHTS assay to identify small molecule antagonists of the TGF-beta/Smad signaling pathway - cell viability counter screen (AID 1346824); further: nearly all actives have a fitted effect of over 50% in size
In short: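 SBE-bla HEK 293T cells were plated overnight at 37 C, then given compounds in DMSO plus TGF-beta1 (added as 0.25 ng/mL solution) for 5 hr. After the bla read, CellTiter-Glo was added to the same wells and luminescence read after 30 min at room temperature.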

[8] = qHTS assay to identify small molecule agonists of the TGF-beta/Smad signaling pathway - cell viability counter screen (AID 1346829); further: top concentration of the series differs between compounds; nearly all actives have a fitted effect of over 45% in size
In short: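 Here the cytotoxicity of library compounds is measured in SBE-bla HEK 293T cells treated for 5 hr, using CellTiter-Glo added to wells already read for the beta-lactamase reporter.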

[9] = qHTS assay to identify small molecule agonists of the TGF-beta/Smad signaling pathway (AID 1346859; active means well fitted activation curve with a large enough effect in the signal ratio in the repeat runs, not every such curve was filed as active; the % refers to the signal ratio; further: series mostly up to about 77 µM)
In short: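 SBE-bla HEK 293T, 4,000 cells/well, plated o/n; cpd in DMSO, 5 hr, 37 C/5% CO2; B/G FRET substrate 2 hr RT; ex 405, em 460/530 nm.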

[10] = molecular target: Thyrotropin-releasing hormone receptor (Homo sapiens) (UniProt P34981); assay: qHTS assay to identify small molecule antagonists of the thyrotropin-releasing hormone receptor (TRHR) signaling pathway (AID 1346877; active means well fitted inhibition curve with a large enough effect in the repeat runs, not every such curve was filed as active; further: series mostly up to about 51 µM)
In short: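 Intracellular calcium fluorescence, read kinetically every second over 3 min, reports TRH-evoked signalling in HEK293 cells carrying TRHR. Test compounds were added 5 min ahead of a 1 nM TRH challenge.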
On the % scale 0 is the no-effect control and ±100 the full control effect.

Chain of Thyrotropin receptor (Homo sapiens) (P16473 whole entry, looked up): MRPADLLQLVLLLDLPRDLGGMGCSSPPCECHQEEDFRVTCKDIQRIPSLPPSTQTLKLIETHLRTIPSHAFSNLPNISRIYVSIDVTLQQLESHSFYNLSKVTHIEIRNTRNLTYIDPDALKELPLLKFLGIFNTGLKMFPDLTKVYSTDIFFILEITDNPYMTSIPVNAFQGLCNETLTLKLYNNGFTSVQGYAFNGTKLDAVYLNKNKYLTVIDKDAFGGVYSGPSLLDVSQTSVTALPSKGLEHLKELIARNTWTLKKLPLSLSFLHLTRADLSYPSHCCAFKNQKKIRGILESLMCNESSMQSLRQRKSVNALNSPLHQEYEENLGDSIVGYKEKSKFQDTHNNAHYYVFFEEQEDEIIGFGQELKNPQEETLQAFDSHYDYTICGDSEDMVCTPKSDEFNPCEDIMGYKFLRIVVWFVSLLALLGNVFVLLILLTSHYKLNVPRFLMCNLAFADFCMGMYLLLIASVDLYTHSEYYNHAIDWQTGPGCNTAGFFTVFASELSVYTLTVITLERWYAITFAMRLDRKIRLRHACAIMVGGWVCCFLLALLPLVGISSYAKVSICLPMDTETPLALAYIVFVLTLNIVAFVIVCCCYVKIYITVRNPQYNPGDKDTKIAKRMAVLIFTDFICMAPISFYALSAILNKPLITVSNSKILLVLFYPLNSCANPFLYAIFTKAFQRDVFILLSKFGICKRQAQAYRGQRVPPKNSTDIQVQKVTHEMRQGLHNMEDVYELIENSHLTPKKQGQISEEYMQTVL
Chain of Thyrotropin-releasing hormone receptor (Homo sapiens) (P34981 whole entry, looked up): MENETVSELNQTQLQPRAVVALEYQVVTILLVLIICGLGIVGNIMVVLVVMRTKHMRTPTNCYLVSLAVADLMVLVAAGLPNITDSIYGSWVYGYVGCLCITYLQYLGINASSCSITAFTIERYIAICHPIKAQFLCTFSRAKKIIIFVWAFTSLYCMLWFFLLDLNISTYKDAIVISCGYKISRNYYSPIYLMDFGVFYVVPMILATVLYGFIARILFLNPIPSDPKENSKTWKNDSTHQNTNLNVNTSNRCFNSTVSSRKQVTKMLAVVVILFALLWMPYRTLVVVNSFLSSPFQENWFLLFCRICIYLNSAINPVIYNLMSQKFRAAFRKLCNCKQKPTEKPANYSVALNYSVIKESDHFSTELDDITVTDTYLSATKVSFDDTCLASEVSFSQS
Chain of Progesterone receptor (Homo sapiens) (P06401 whole entry, looked up): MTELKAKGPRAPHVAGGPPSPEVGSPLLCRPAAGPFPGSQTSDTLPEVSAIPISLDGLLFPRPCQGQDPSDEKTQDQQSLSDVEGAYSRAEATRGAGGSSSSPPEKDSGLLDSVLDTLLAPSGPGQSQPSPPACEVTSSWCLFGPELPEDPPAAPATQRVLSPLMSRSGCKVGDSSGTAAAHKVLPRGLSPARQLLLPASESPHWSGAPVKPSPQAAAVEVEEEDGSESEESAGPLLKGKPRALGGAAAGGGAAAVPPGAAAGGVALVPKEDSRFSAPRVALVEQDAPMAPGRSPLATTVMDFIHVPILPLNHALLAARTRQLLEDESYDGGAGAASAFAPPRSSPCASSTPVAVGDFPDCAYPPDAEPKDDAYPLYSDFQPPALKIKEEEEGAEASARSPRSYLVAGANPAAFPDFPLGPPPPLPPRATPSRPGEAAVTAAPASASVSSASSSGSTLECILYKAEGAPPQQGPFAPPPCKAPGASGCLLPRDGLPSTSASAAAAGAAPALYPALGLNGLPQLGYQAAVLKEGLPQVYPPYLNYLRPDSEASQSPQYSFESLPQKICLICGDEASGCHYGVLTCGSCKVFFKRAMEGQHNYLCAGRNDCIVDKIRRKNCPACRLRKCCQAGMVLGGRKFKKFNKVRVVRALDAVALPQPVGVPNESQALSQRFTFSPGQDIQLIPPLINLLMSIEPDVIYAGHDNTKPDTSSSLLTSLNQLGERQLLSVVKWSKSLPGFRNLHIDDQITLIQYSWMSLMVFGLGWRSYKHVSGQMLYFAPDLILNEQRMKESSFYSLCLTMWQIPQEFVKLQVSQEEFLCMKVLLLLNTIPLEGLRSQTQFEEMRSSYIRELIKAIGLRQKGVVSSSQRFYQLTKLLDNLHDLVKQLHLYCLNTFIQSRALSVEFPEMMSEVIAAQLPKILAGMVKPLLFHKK

CN1CCCC1
inactive: Potency [1] | Potency [2] | Potency [3] | Potency [4] | Potency [5] | Potency [6] | Potency [7] | outcome [8] | outcome [9] | outcome [10]

COc1c(N2C[C@@H]3CCCN[C@@H]3C2)c(F)cc2c(=O)c(C(=O)O)cn(C3CC3)c12
inactive: Potency [1] | Potency [2] | Potency [3] | Potency [4] | Potency [5] | Potency [6] | outcome [8] | outcome [9]

COC(C)(C)CCCC(C)CC=O (centres undefined)
inactive: Potency [1] | Potency [2] | Potency [3] | Potency [4] | Potency [5] | Potency [6] | Potency [7] | outcome [8] | outcome [10]

COC(=O)NN
inactive: Potency [1] | Potency [2] | Potency [3] | Potency [4] | Potency [5] | Potency [6] | Potency [7] | outcome [8] | outcome [9] | outcome [10]

NS(=O)(=O)c1ccc(C(=O)O)cc1
inactive: Potency [1] | Potency [2] | Potency [3] | Potency [4] | Potency [5] | Potency [6] | outcome [8] | outcome [9]

CCc1nccnc1CC
inactive: activity change, negative = inhibition [1] 0.0688% [at 19 µM] | activity change, negative = cytotoxicity [2] 1.02% [at 19 µM] | activation [3] 0.626% [at 19 µM] | Potency [4] | Potency [5] | activity change, negative = cytotoxicity [6] -10.8% [at 19 µM] | viability change, negative = cytotoxic [7] 4.47% [at 15.8 µM] | activity change, negative = cytotoxicity [8] 3.37% [at 15.8 µM] | activation [9] 1.18% [at 15.8 µM] | activity, negative = inhibition [10] 3.49% [at 10.5 µM]

O=c1[nH]c(=O)n([C@H]2C[C@H](O)[C@@H](CO)O2)cc1I
inactive: Potency [1] | Potency [2] | Potency [4] | Potency [5] | Potency [7] | outcome [8] | outcome [9]

COC(=O)c1c(Cl)c(Cl)c(C(=O)OC)c(Cl)c1Cl
inactive: Potency [1] | Potency [2] | Potency [5] | Potency [6] | Potency [7] | outcome [8] | outcome [9]

OC1CCCCC1c1ccccc1 (centres undefined)
inactive: Potency [1] | Potency [2] | Potency [4] | Potency [5] | Potency [6] | Potency [7] | outcome [8] | outcome [9] | outcome [10]

O=C(O)CCCl
inactive: Potency [1] | Potency [2] | Potency [4] | Potency [5] | Potency [6] | Potency [7] | outcome [8] | outcome [9] | outcome [10]

CC(=O)OC/C=C(\C)CC/C=C(\C)CCC=C(C)C
inactive: Potency [1] | Potency [2] | Potency [4] | Potency [5] | Potency [6] | Potency [7] | outcome [8] | outcome [9] | outcome [10]

CCOC(=O)c1cccc(N)c1
inactive: Potency [1] | Potency [2] | Potency [4] | Potency [5] | Potency [6] | Potency [7] | outcome [8] | outcome [9] | outcome [10]

C[C@](N)(Cc1ccc(O)cc1)C(=O)O
inactive: activity change, negative = inhibition [1] 1.98% [at 8.39 µM] | activity change, negative = cytotoxicity [2] 3.17% [at 8.39 µM] | activity change, negative = inhibition [4] 12.2% [at 8.39 µM] | activity change, negative = cytotoxicity [5] 2.75% [at 8.39 µM] | activity change, negative = cytotoxicity [6] 2.57% [at 8.39 µM] | viability change, negative = cytotoxic [7] 15.7% [at 6.97 µM] | activity change, negative = cytotoxicity [8] 0.568% [at 6.97 µM] | activation [9] 2.67% [at 6.97 µM]

OCCCC1CCCCC1
inactive: Potency [1] | Potency [2] | Potency [4] | Potency [5] | Potency [6] | Potency [7] | outcome [8] | outcome [9] | outcome [10]

CCN(CC)CCNC(=O)c1cc(S(C)(=O)=O)ccc1OC
inactive: Potency [1] | Potency [2] | Potency [4] | Potency [5] | Potency [6] | Potency [7] | outcome [8] | outcome [9] | outcome [10]

Cc1cccc(C)c1NC(=O)C(C)N (centres undefined)
inactive: Potency [1] | Potency [2] | Potency [5] | Potency [7] | outcome [8] | outcome [9]

CC1(C)C(O)C(C)(C)C1O (centres undefined)
inactive: Potency [1] | Potency [2] | Potency [5] | Potency [6] | Potency [7] | outcome [8] | outcome [9]

NCCCNCCSP(=O)(O)O
inactive: activity change, negative = inhibition [1] -3.62% [at 8.39 µM] | activity change, negative = cytotoxicity [2] -0.352% [at 8.39 µM] | activity change, negative = cytotoxicity [5] 1.3% [at 8.39 µM] | activity change, negative = cytotoxicity [6] 17.5% [at 8.39 µM] | viability change, negative = cytotoxic [7] 10.3% [at 6.97 µM] | activity change, negative = cytotoxicity [8] -10% [at 6.97 µM] | activation [9] 0.256% [at 6.97 µM] | activity, negative = inhibition [10] 2.65% [at 4.65 µM]

COc1nc(N)nc2c1ncn2[C@@H]1O[C@H](CO)[C@@H](O)[C@@H]1O
inactive: Potency [1] | Potency [2] | Potency [4] | Potency [5] | Potency [7] | outcome [8] | outcome [9] | outcome [10]

COC(=O)c1cc(C(=O)OC)cc(S(=O)(=O)O)c1
inactive: Potency [1] | Potency [2] | Potency [6] | Potency [7] | outcome [8] | outcome [9] | outcome [10]

CC(=O)c1ccccc1O
inactive: Potency [1] | Potency [2] | Potency [4] | Potency [5] | Potency [6] | Potency [7] | outcome [8] | outcome [9] | outcome [10]

CCCC(=O)O[C@]1(C(=O)CO)CC[C@H]2[C@@H]3CCC4=CC(=O)CC[C@]4(C)[C@H]3[C@@H](O)C[C@@]21C
inactive: Potency [1] | Potency [2] | Potency [4] | Potency [5] | Potency [7] | outcome [8] | outcome [9] | outcome [10]
